# A selection: hits, their analogues and other compounds. The true share with any hit is near 18%.
# TDP1 block: blocks human tyrosyl-DNA phosphodiesterase 1; Q9NUW8; recombinant TDP1, AlphaScreen DNA substrate cleavage; Potency, µM (series often up to 130 µM), without a hit: at the top dose activity change, negative = inhibition, most hits filed as inhibitors; 0.28% of 350,000 active; AID 485290; note: nearly all actives have a fitted effect of over 40% in size
#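 Steps: enzyme plus compound, 15 min RT; add biotin/phosphotyrosine-FITC oligonucleotide (15 nM final), react 5 min; add donor/acceptor beads (10 ug/ml final), 10 min; read AlphaScreen. Tdp1 at 1 nM final.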
# VDR inhibitor: blocks the human vitamin D receptor. P11473. VDR-SRC2-3 peptide fluorescence polarization, 2 h. Potency, µM, for inactives: max response, negative = inhibition, usual class: inhibitors. 0.93% of 400,000 active. AID 504847
#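 Inhibition of the VDR/SRC2-3 peptide interaction is quantified by fluorescence polarization. Compounds (23 nl, pintool) incubate with the reagents for 2 hours at ambient room temperature.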
# PLK1 PBD inh: inhibitors of human PLK1 polo-box domain binding. P53350. Plk1 PBD binding of FITC phosphopeptide, fluorescence polarization. Potency, µM, for the others: max response, negative = inhibition, actives largely listed as inhibitors. 2.8% of 360,000 active; note: series mostly up to about 57 µM; nearly all actives have a fitted effect of over 65% in size
# Target sequence (P53350 whole entry, looked up, the tested form may be a part): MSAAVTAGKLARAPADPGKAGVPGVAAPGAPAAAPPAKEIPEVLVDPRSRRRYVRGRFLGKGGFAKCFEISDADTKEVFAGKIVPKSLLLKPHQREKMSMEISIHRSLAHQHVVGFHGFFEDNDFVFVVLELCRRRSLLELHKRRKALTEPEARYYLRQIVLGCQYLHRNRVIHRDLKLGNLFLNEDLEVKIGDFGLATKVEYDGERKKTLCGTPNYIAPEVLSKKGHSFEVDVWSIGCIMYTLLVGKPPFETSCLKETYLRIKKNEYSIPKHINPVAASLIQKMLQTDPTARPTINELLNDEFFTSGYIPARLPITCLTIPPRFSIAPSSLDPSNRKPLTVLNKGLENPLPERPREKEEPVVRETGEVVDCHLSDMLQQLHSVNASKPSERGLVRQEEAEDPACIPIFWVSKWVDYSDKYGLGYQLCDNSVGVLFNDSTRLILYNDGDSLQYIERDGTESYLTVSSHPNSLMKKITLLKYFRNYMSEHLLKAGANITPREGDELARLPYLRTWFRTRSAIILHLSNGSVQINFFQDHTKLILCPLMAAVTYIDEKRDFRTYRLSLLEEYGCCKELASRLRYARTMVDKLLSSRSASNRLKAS
# GCN5L2 inh: blocks human GCN5L2 histone acetyltransferase. Potency, µM (doses to about 58.9 µM), for inactives: at the highest dose activity change, negative = inhibition, most hits filed as inhibitors. 0.21% of 390,000 active. AID 504327. GCN5L2 HAT assay, ThioGlo1 CoA-SH fluorescence. Q92830
#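 qHTS, 1536-well. 20nM enzyme, pH 7.5 HEPES/EDTA/Tween-20 buffer; 15 min compound preinc., RT. Start: 75uM H3(1-25), 70uM AcCoA, 50uM ThioGlo1. Read Ex340/Em540 at t=0 (autofluorescence flag) and t=20 min.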
# DT40 TDP1 no CPT: qHTS for Inhibitors of human tyrosyl-DNA phosphodiesterase 1 (TDP1): qHTS in cells in absence of CPT; DT40 Tdp1-/- hTDP1 cells, no CPT, ATP luminescence, 48 h; Potency, µM (titrated, usually from 46.2 µM), inactives show at the top dose activity change, negative = growth inhibition, most hits filed as inhibitors; 15% of 420,000 active; AID 686978, 2013; note: nearly all actives have a fitted effect of over 55% in size
#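 No-CPT arm: Tdp1-/-;hTDP1 DT40 cells (400/well) plus compounds, incubated ≥48 hr at 37 °C. Readout CellTiter-Glo luminescence.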
# TDP1 cell CPT: growth inhibition of DT40 Tdp1-/-;hTDP1 cells with camptothecin (screen for TDP1 inhibitors); chicken DT40 Tdp1-/-;hTDP1 cells + 20 nM CPT, ATP luminescence, 48 h; 12% of 420,000 active; Potency, µM (doses to about 46.2 µM), inactives show top-dose activity change, negative = growth inhibition, hits mostly inhibitors; note: nearly all actives have a fitted effect of over 55% in size
#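 Chicken DT40 Tdp1-/- cells stably complemented with human TDP1 were seeded at 400 cells/well in medium containing 20 nM camptothecin, exposed to pin-transferred compounds, and grown at 37 °C for at least 48 hr. Viability was read as ATP luminescence.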
# * hit, by the source's call; ? = inconclusive; nt = no result shown; [ ] = remark or other dose. Calls come from the whole dose curve; as a rule, active = well fitted curve in the direction sought with a large enough effect; inconclusive = small, poorly fitted or top-dose-only effect, or another doubt; inactive = no such curve, though single readings can be large; an effect the other way counts as inactive or inconclusive. % is set by controls: 0 for no effect and ±100 for the full control effect; potency is the fitted concentration of half-maximal effect.
SMILES,TDP1 block,VDR inhibitor,PLK1 PBD inh,GCN5L2 inh,DT40 TDP1 no CPT,TDP1 cell CPT
O=S(=O)(NCc1cn2ccsc2n1)c1ccc2c(c1)OCCO2,3%,6%,0%,-22%,23µM*,?
Cc1cccc(-c2cc3nc4c(c(N5CCCC(O)C5)n3n2)CCC4)c1 (configuration not stated),0%,-4%,-5%,-2%,26µM*,?
COc1ccc(CCN2C(=O)N(c3ccc(C)cc3)C(=O)C2CC(=O)Nc2ccc(F)cc2)cc1 (configuration not stated),4%,8%,nt,-14%,21µM*,?
CCOc1ccc(NS(=O)(=O)c2ccc(C(=O)N(C)CC(=O)Nc3cccc(OC)c3)cc2)cc1,nt,9%,-8%,nt,16µM*,18µM*
Cc1ccc(C)c(NC(=S)NCC(c2ccccc2)N(C)C)c1 (configuration not stated),8%,-8%,-14%,-4%,?,3%
O=C(Nc1ccc(NS(=O)(=O)c2ccccc2)cc1)c1cccnc1,-2%,-7%,2%,0%,-21%,-9%
COc1ccc(OC)c(S(=O)(=O)N2CCCC(N3CCN(c4ccccc4)CC3)C2)c1 (configuration not stated),5%,18%,0%,-9%,26µM*,?
O=C(c1ccc([N+](=O)[O-])cc1)N1CCCC1,2%,-8%,0%,0%,-1%,1%
CN(C(=O)c1c(O)c2ccccc2n(C)c1=O)c1ccccc1,2%,5%,nt,3%,-20%,14%
c1ccc(CSc2nc3ncccc3[nH]2)cc1,7%,-1%,nt,2%,?,-8%
CCCCCCCCN1C(=O)[C@H](CC(=O)NCCCOCCCC)C[C@@]2(C(=O)OC)CC(C)(C)CC=C12,nt,nt,5%,nt,15µM*,?
O=C(CN1C(=O)CCSc2ccc(S(=O)(=O)N3CCCC3)cc21)Nc1cccc(F)c1,4%,14%,nt,3%,?,13µM*
COc1ccc(C(=O)Nc2ccc3oc(-c4cccc(F)c4)nc3c2)cc1OC,1%,0%,-17%,-11%,?,?
S=c1[nH]nc(Cc2ccc(Cl)cc2)o1,-1%,-15%,34µM*,-3%,-11%,-16%
COc1cc(/C=C/C(=O)OC(C)C(=O)c2ccccc2)cc(OC)c1OC (configuration not stated),0%,-3%,3%,-16%,15µM*,21µM*
CCOc1cc(CN2CCN(S(=O)(=O)c3ccc(C)cc3)CC2)ccc1OC,nt,-5%,nt,-16%,16µM*,?
O=C(c1cccs1)N1CCC(c2nc(-c3ccc(S(=O)(=O)N4CCOCC4)cc3)no2)CC1,3%,-12%,-11%,-4%,18µM*,?
COc1cccc(NC(=O)C2CCN(S(=O)(=O)c3c(C)noc3C)CC2)c1,-4%[12.3 µM],-24%,nt,2%,-14%,13%
CCOC(=O)c1c(NC(=O)CN2C(=O)NC3(CCCCC3C)C2=O)sc(C)c1C (configuration not stated),3%,6%,-2%,-5%,21µM*,21µM*
O=C1NC[C@H](CCCCN2C[C@H](Cc3ccc(O)cc3)N(Cc3ccccc3)C(=O)C2=O)N(CC2CCCCC2)C1=O,nt,nt,-18%,nt,-10%,-6%
CN(C)CCN(C(=O)c1ccc2ccccc2c1)c1nc2c(F)cccc2s1,14%,-12%,2%,-2%,5%,-26%
CC(=O)N1CCC(N(C(=O)Nc2ccc(C)c(F)c2)C(C)C)CC1,6%,1%,nt,-4%,-2%,3%
CN(C)S(=O)(=O)c1cccc(NC(=O)/C=C/c2ccc(S(=O)(=O)N3CCOCC3)cc2)c1,3%,?,0%,-9%,18µM*,15µM*
COCCNC(=O)c1sc2ncn(CC(=O)N3CCCCC3)c(=O)c2c1C,1%,-23%,3.4µM*,-2%,26µM*,?

# High-throughput results deposited in PubChem BioAssay by National Center for Advancing Translational Sciences (NCATS).
